Data on 15 compounds can be found in PubChem BioAssay (NCATS).

Test [1] in a line: AP1 Signaling Pathway (AID 357; active = well fitted curve in either direction with a large enough effect, not every such curve was filed as active;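 also: ME-180 reporter cells stimulated with EGF at its EC50 level; % is scaled to controls: 0 for no effect and ±100 for the full control effect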). Particulars: ME-180 (cervical carcinoma) AP-1-bla reporter, EGF-induced, beta-lactamase ratio, 5 h; at 7.69 µM (top of the series) unless noted. The method in brief: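 A ratiometric CCF4 readout (405 nm excitation; 460 and 530 nm emission) quantified AP-1-driven beta-lactamase in ME-180 cells after 5 h with compound and EC50 EGF; AC50 values were derived for activators and inhibitors.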

The target in test [2] is Cytochrome P450 1A2 (Homo sapiens) (UniProt P05177). Put plainly: p450-cyp1a2 (AID 410; calls by dose curve; also: potency is read from the fitted curve at half-maximal effect). The method in brief:
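20nM CYP1A2, 100uM Luciferin-ME (=Km), 100mM KPO4; cpd 10 min RT; +NADPH regen, 60 min RT; stop/detect 20 min; luminescence. Normalized to furafylline 57 uM = full inhibition.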

A short description of test [3]: NFAT Signaling Pathway (AID 444; active = well fitted curve in either direction with a large enough effect, not every such curve was filed as active;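 also: carbachol stimulus at about its EC50 of 1 µM final; % is scaled to controls: 0 for no effect and ±100 for the full control effect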). Particulars: Jurkat NFAT-bla M1, carbachol, beta-lactamase ratio, 5 h; at 7.69 µM (top of the series) unless noted. The method in brief:
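Jurkat cells with NFAT-driven β-lactamase reporter and co-expressed M1 receptor, stimulated with carbachol (final 1 uM, ~EC50), compound titration, 5 h at 37 °C. CCF4 loaded 1 h at RT; 460/530 nm ratio gave %activity and AC50.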

Test [4] concerns the target 3',5'-cyclic-AMP phosphodiesterase 4B (Homo sapiens) (UniProt Q07343). Briefly: qHTS Assay for Inhibitors of PDE-IV (AID 607; active = well fitted activation curve with a large enough effect in the main read-out, with a control signal flat, not every such curve was filed as active; also: % of control where 0% means no effect). Put shortly:
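ACTOne HEK293 cells carry a modified cAMP-gated CNG channel and express endogenous PDE4; plated 1000 cells/well, compounds up to 22.9 uM final. Membrane-potential dye fluorescence (ex 535/em 590) was read; parental cells received 10 uM forskolin + 100 uM RO 20-1724.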
On the technique in general: qHTS replaces the single test concentration by a dilution series.

Test [5] concerns the target Cytochrome P450 3A4 (Homo sapiens) (UniProt P08684). Briefly: qHTS Assay for Activators of Cytochrome P450 3A4 (AID 885). Also: nearly all actives have a fitted effect of over 65% in size. Put shortly: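 CYP3A4 activity: Luciferin-PPXE O-dealkylation, 25uM substrate, 200mM KPO4, RT throughout. Read-out is luciferase luminescence; higher values reflect activation.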
Test [6] addresses Cytochrome P450 2C19 (Homo sapiens) (UniProt P33261). Briefly: qHTS Assay for Inhibitors and Substrates of Cytochrome P450 2C19 (AID 899). Also: nearly all actives have a fitted effect of over 60% in size. Also: potency is read from the fitted curve at half-maximal effect. The method in brief: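 Luminescent read-out of luciferin formed from Luciferin-H EGE (10uM, equal to KM). Enzyme 5nM in 50mM KPO4; compound added, 10 min at 37C, then NADPH regenerating system for 60 min at 37C. Full inhibition defined by 57uM ketoconazole.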

Test [7] has as its target Dual specificity protein kinase CLK4 (Homo sapiens) (UniProt Q9HAZ1). Briefly: qHTS Assay for Inhibitors of CDC-like Kinase 4 (ADP-FP Assay) (AID 1795). Also: nearly all actives have a fitted effect of over 60% in size. Also: potency is read from the fitted curve at half-maximal effect. Put shortly:
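Kinase activity was followed as ADP output, converted from fluorescence polarization with a calibration curve. Reactions ran one hour at low ATP (1 uM) with RS peptide substrate.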

In test [8] the target is Lysosomal acid glucosylceramidase (Homo sapiens) (UniProt P04062). Put plainly: Glucocerebrosidase-p2 (AID 348; in the data active = potency below about 10 µM; also: potency is read from the fitted curve at half-maximal effect). Particulars: purified GBA, blue fluorogenic substrate, 40 min. Put shortly: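 Normal human glucocerebrosidase (0.2 nM) with blue fluorogenic substrate (80 uM final) in citrate/phosphate pH 5.9 with 10mM sodium taurocholate, 0.01% tween-20; 40 min RT, NaOH/glycine stop; fluorescence Ex 365/Em 440; AC50 from a titration from 0.6 nM upwards.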

Test [9] deals with Glutathione peroxidase 1 (Homo sapiens) (UniProt P07203). Put plainly: Primary qHTS Assay for Inhibitors of Recombinant Selenoprotein Glutathione Peroxidase 1 (GPX1) (AID 1845191). Also: % is scaled to controls: 0 for no effect and ±100 for the full control effect; nearly all actives have a fitted effect of over 65% in size. The method in brief:
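GR-coupled readout: NADPH consumption tracked by fluorescence, ex 340/em 450 nm, at t=0 and after 15 min at RT. Final mix 10 nM GPX1, 1 mM GSH, 0.5 mM CHP, 0.5 mM NADPH, 100 nM GR, 0.01% BSA, following 30 min enzyme–compound preincubation.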

Test [10] is described as follows: Cell Viability - Hek293 (AID 427;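 active = compounds whose dose-response curve shows a full or clear partial loss of cell viability, called from curve shape rather than a numeric limit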;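 also: potency is read from the fitted curve at half-maximal effect; cells exposed to compound for 40 hours at 37 °C before reading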). As to conditions: qHTS. Put shortly: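 Luminescent ATP read-out (CellTiter-Glo, 20 min RT) after 40 hr compound exposure at 37 °C in complete medium. Signal normalized to DMSO (basal) and 100 uM tamoxifen (100% inhibition); concentration-response fitted with the standard Hill equation to give AC50.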
Test [11] can be described thus: qHTS Assay for Identification of Small Molecule Inducers of Hypoxia Response (AID 2120; active = well fitted curve in the direction sought with a large enough effect in the signal ratio, with a control signal flat, not every such curve was filed as active; the % refers to the signal ratio; also: 0% is about no effect). The method in brief: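 Read-out: CCF4 FRET emission ratio 460nm/530nm (excitation 405nm), converted to %Activity, with AC50 fitted across a compound titration. ME-180 cells carried an HRE-driven beta-lactamase reporter; compound exposure 17 h, 37 degrees C.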
Test [12] can be described thus: qHTS assay for small molecule antagonists of retinoid X receptor alpha signaling (AID 588546; active = well fitted inhibition curve with a large enough effect in the signal ratio, with a control signal flat, not every such curve was filed as active; the % refers to the signal ratio;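 also: cells stimulated with 9-cis-retinoic acid as agonist; % is scaled to controls: 0 for no effect and ±100 for the full control effect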). As to conditions: HEK293T RXRa-UAS-bla, beta-lactamase ratio, antagonist mode; measured here: W530 green channel, cytotoxicity proxy. Put shortly: (§1)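 Beta-lactamase reporter inhibition, read as CCF4 fluorescence ratio (ex 405, em 460/530 nm) after 2 h at RT. HEK293T UAS-bla cells, 2500/well, were stimulated with 9-cis-RA at 500 or 100 nM final alongside test compound for 18 h at 37 C.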

For test [13], the target named is Retinoic acid receptor RXR-alpha (Homo sapiens) (UniProt P19793). The description is as above. As to conditions: HEK293T RXRa-UAS-bla, beta-lactamase ratio, antagonist mode. The method in brief: as §1
Test [14] can be described thus: qHTS assay for environmental chemicals that activate the Aryl hydrocarbon Receptor (AhR) signaling pathway (AID 651777). Also: % of control where 0% means no effect; nearly all actives have a fitted effect of over 15% in size. Particulars: 1A2-DRE human hepatoma cells, luciferase, 24 h; activation: stronger effect = higher value. Put shortly:
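Quantitative HTS in stably transfected human liver-derived cells whose luciferase gene sits downstream of the CYP1A2 promoter and dioxin response element. After 24 hr exposure at 37 C, One-Glo luminescence was measured.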

Test [15] in a line: qHTS assay for small molecule agonists of the antioxidant response element (ARE) signaling pathway measured by Nrf2-dependant transcriptional activity - cell viability counter screen (AID 720653; active = well fitted curve in the direction sought with a large enough effect in the repeat runs; an effect the other way counts as inactive or inconclusive; also: % is scaled to controls: 0 for no effect and ±100 for the full control effect). Particulars: ARE-bla HepG2 viability, CellTiter-Glo ATP luminescence, 16 h; max response: stronger effect = lower value. The method in brief:
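ARE-bla HepG2 cells treated with compounds for 16 h at 37C; this counter screen measures viability as intracellular ATP by CellTiter-Glo luminescence after 30 min at room temperature.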

Test [16] can be described thus: qHTS assay for cell viability of the p53RE-bla HCT-116 cell line (AID 743292). Also: % is scaled to controls: 0 for no effect and ±100 for the full control effect; nearly all actives have a fitted effect of over 55% in size. Put shortly: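 Viability of compound-treated p53RE-bla HCT-116 cells is taken from ATP-dependent luciferase luminescence. Treatment lasts 16 h at 37 C after a 5 h settling period; detection follows 30 min at room temperature.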
The target in test [17] is Cytochrome P450 3A4 (Homo sapiens) (UniProt P08684). Briefly: qHTS Assay for Inhibitors and Substrates of Cytochrome P450 3A4 (AID 884). Also: potency is read from the fitted curve at half-maximal effect; nearly all actives have a fitted effect of over 50% in size. The method in brief: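 Luminescent readout of luciferin produced by CYP3A4 (20 nM) dealkylation of Luciferin-PPXE, 25 uM (its KM). NADPH-driven reaction ran 60 min at RT after 10 min compound preincubation; data scaled to 57 uM ketoconazole as 100% inhibition.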

Test [18] has as its target Phospholipid hydroperoxide glutathione peroxidase GPX4 (Homo sapiens) (UniProt P36969). Put plainly: Primary qHTS Assay for Inhibitors of Recombinant Selenoprotein Glutathione Peroxidase 4 (GPX4) (AID 1845192). Also: potency is read from the fitted curve at half-maximal effect; nearly all actives have a fitted effect of over 65% in size. The method in brief:
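Steps: GPX4 plus compound, 30 min RT; add GR/GSH/NADPH master mix; start with cumene hydroperoxide; read 340/450 nm fluorescence at 0 and 15 min. Finals were 200 nM GPX4, 1 mM GSH, 0.5 mM CHP, 0.5 mM NADPH, 100 nM GR.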

Several values for one entry are separate records, joined by “and”; a condition that tells them apart may be missing. Identical values can stand only once. Inconclusive results are not listed. Activity calls are given as the source filed them. Unless noted, calls follow the shape of the dose curve; as a rule, active = well fitted curve in the direction sought with a large enough effect; inconclusive = small, poorly fitted or top-dose-only effect, or another doubt; inactive = no such curve, though single readings can be large; an effect the other way counts as inactive or inconclusive.

Cytochrome P450 1A2 (Homo sapiens), sequence (P05177 whole entry, looked up): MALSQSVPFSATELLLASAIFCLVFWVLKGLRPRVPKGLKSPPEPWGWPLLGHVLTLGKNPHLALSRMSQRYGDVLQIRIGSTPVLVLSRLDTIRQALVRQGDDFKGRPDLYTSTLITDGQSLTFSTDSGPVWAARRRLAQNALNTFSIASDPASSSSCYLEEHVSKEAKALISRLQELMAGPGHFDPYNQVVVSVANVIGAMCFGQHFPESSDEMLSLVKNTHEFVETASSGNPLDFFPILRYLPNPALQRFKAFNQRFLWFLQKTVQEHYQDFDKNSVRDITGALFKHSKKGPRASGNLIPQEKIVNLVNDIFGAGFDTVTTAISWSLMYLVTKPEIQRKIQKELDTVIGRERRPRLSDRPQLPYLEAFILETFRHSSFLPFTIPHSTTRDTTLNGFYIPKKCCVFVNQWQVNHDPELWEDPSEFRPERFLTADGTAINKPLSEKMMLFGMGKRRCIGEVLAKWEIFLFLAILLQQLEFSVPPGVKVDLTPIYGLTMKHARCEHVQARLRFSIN
Lysosomal acid glucosylceramidase (Homo sapiens), sequence (P04062 whole entry, looked up): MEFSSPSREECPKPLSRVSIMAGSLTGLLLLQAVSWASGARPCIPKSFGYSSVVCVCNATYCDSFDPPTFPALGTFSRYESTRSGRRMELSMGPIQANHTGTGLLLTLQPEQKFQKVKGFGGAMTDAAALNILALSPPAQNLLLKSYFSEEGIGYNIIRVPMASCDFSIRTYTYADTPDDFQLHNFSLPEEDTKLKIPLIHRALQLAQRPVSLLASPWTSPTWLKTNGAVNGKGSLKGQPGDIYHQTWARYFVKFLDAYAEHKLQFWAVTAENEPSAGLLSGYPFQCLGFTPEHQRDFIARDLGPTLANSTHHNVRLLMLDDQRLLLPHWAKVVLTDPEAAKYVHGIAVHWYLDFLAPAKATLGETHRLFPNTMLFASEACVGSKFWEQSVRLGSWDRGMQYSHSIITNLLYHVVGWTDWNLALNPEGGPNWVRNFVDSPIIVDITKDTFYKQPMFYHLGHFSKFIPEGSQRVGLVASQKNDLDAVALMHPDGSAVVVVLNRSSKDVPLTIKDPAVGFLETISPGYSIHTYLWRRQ
3',5'-cyclic-AMP phosphodiesterase 4B (Homo sapiens), sequence (Q07343 whole entry, looked up): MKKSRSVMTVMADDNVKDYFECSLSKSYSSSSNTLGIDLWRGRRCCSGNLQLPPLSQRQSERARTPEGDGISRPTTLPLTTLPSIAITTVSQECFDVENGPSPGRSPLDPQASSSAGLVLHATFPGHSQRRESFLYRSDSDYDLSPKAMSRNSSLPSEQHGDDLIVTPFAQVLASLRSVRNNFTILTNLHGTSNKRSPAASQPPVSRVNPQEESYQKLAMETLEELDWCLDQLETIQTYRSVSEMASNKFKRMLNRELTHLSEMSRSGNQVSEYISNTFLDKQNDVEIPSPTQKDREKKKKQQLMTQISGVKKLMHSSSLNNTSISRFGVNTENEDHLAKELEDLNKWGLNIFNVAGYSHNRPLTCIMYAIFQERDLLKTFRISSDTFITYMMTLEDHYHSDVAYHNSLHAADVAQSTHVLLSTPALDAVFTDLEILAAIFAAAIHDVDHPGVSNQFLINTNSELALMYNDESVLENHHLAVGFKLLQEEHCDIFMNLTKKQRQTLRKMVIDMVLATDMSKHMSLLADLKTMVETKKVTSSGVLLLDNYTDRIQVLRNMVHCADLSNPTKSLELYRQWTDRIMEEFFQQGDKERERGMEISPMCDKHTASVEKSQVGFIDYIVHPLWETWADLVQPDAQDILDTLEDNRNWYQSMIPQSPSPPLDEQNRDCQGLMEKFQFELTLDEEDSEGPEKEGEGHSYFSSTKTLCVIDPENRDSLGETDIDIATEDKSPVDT
Cytochrome P450 2C19 (Homo sapiens), sequence (P33261 whole entry, looked up): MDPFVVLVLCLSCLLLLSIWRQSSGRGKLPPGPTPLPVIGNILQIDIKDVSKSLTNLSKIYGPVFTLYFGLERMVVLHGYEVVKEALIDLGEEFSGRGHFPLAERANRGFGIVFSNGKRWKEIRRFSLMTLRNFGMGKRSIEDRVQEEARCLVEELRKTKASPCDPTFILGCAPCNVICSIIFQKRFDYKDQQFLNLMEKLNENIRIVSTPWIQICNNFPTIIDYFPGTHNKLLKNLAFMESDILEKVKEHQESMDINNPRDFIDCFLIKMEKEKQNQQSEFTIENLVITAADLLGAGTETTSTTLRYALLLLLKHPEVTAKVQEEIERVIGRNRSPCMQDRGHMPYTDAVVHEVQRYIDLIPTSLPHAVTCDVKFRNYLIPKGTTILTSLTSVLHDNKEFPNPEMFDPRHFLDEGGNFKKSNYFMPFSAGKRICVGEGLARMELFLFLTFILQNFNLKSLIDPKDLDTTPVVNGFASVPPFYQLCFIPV
Retinoic acid receptor RXR-alpha (Homo sapiens), sequence (P19793 whole entry, looked up): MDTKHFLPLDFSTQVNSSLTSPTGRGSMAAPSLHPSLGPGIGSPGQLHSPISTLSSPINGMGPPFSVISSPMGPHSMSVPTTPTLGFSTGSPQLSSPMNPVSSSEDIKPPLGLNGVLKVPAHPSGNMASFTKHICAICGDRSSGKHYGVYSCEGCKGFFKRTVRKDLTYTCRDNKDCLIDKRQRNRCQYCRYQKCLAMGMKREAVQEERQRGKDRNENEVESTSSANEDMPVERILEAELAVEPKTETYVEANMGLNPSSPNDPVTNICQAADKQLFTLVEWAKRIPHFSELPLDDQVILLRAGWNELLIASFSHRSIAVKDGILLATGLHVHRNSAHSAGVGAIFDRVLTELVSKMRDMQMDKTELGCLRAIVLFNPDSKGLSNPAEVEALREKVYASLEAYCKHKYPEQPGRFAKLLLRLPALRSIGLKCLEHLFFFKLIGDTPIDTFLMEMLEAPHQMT
Dual specificity protein kinase CLK4 (Homo sapiens), sequence (Q9HAZ1 whole entry, looked up): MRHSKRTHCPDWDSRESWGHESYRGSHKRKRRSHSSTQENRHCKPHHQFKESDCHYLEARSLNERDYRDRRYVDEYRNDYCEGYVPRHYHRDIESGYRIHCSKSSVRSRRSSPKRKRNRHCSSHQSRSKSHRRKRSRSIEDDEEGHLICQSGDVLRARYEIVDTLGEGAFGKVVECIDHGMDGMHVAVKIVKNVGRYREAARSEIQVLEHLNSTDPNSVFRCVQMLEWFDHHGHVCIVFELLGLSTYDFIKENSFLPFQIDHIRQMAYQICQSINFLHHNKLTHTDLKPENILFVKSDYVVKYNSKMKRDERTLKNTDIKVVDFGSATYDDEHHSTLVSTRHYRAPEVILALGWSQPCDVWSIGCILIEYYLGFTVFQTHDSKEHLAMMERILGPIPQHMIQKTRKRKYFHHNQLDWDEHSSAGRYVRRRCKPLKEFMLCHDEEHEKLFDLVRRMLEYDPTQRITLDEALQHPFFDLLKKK
Cytochrome P450 3A4 (Homo sapiens), sequence (P08684 whole entry, looked up): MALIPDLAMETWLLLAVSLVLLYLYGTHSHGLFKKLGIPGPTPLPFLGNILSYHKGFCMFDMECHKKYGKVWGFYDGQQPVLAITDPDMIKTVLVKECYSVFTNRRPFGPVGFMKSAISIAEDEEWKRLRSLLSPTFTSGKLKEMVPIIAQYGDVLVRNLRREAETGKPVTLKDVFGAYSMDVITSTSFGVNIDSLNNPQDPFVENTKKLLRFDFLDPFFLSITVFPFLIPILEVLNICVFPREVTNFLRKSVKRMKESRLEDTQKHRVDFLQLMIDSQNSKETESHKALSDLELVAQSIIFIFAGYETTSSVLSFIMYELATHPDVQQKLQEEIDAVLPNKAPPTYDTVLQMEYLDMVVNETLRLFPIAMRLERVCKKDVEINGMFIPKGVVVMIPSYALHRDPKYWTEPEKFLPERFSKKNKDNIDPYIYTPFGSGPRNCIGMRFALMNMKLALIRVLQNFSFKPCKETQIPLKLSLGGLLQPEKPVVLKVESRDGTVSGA
Glutathione peroxidase 1 (Homo sapiens), sequence (P07203 whole entry, looked up): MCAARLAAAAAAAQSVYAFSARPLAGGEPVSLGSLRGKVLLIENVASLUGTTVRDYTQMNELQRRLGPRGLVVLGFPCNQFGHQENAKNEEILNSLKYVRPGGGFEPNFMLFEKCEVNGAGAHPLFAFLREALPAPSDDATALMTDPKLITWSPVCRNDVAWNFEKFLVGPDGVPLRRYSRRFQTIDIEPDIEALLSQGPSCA
Phospholipid hydroperoxide glutathione peroxidase GPX4 (Homo sapiens), sequence (P36969 whole entry, looked up): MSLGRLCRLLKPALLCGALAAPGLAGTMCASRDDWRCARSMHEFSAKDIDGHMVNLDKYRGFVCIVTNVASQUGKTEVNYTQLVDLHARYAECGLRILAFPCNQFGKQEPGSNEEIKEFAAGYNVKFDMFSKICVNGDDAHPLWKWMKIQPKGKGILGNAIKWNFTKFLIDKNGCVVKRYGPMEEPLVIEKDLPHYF

As for `CN(C)c1ccc(-c2cncnc2NCCc2cnc[nH]2)cc1`, the activity change, negative = inhibition is -28.6% (inactive) in test [1] and -15.1% (inactive) in test [3]. Besides, the Potency in test [2] is 1.26 µM (active); in test [6], 0.0794 µM (active). Further, the Potency result in test [4] and in test [7] was “inactive” throughout. The result in test [5] was inactive.
Turning to `CN1CCN(c2nc(-c3cccnc3)nc3ccccc23)CC1`, the Potency in test [8] is > 11.4 µM (inactive); in [2], 3.16 µM (active). For the same compound, the values for the activity change, negative = inhibition in test [1] and in [3] were 5.32% (inactive) and 11.1% (inactive), respectively. For the same compound, the call in [5] was inactive. In addition, the Potency result in test [7] was “inactive”.
Turning to `O=C(CCl)Nc1ccc(S(=O)(=O)c2ccc(NC(=O)CCl)cc2)cc1`, the Potency result in [9] was “inactive”.
For `CN(C)c1nc(-c2ccc3c(c2)OCO3)nc2ccccc12`, in [8], the Potency is > 11.4 µM (inactive). The activity change, negative = inhibition is 9.5% (inactive) in test [1] and -16.9% (inactive) in test [3]. Also, the Potency entry in test [4] and in test [7] was “inactive” in each case.
For `C=C(C)C1CC=C(C)C(O)C1` (stereo not given), in test [10], the Potency is > 92 µM (inactive). In addition, the outcome in test [11] was inactive. Moreover, the max response in test [12] is -6.28%; in test [13], 5.08% (inactive); in test [15] it was -2.07% (inactive). The activation in [14] was -0.5% (inactive). Further, the Potency result in [16] was “inactive”.
Regarding `COc1ccc2[nH]cc(CCNc3ncncc3-c3ccccc3C(F)(F)F)c2c1`, the Potency was > 11.4 µM (inactive) in [8], 10 µM (active) in test [2], 0.251 µM (active) in test [17] and 0.251 µM (active) in [6]. In addition, the figures for the activity change, negative = inhibition in test [1] and in [3] were 3.8% (inactive) and -3.73% (inactive), respectively. The Potency entry in test [4] and in [7] was “inactive” throughout. In test [5], the compound was called inactive.
As for `CCCCC/C=C/C/C=C/CCCCCCCC(=O)O`, the Potency entry in test [9] was “inactive”. The Potency in test [18] is 4.47 µM (active).
For `O=c1cc(-c2ccc(O)c(O)c2)oc2cc(O[C@@H]3O[C@@H](CO)[C@@H](O)[C@@H](O)[C@H]3O)cc(O)c12`, in [2], the Potency is 39.8 µM (active). The Potency result in test [6] is “inactive”.
As for `c1ccc(Nc2nc(-c3ccoc3)nc3ccccc23)cc1`, the results for the activity change, negative = inhibition in test [1] and in [3] were 0.696% (inactive) and 2.6% (inactive), respectively. For the same compound, the Potency is 0.2 µM (active) in test [2] and 7.94 µM (active) in [7]. For the same compound, the call in test [5] was inactive.
With `CCCCCCCC/C=C/CCCCCCCC(=O)O`, in test [18], the Potency is 11.2 µM (active).
For `C=CCc1ccc(OC)c(OC)c1`, the Potency in test [10] is > 92 µM (inactive). Moreover, the call in test [11] was inactive. The max response was -6.05% and 0.363% in test [12]; 9.84% (inactive) and -24.7% (inactive) in test [13]; -3.29% (inactive) and -7.51% (inactive) in test [15]. Moreover, the activation in [14] was 0.456% (inactive) and 0.0921% (inactive). Also, in test [16], the Potency entry was “inactive”.
Regarding `CN(C)Cc1ccccc1-c1ccc2ncnc(N(C)C)c2c1`, the activity change, negative = inhibition in test [1] was -1.59% (inactive); in [3], -2.16% (inactive). The Potency in test [2] is 12.6 µM (active). The Potency entry in test [4] and in test [7] was “inactive” throughout. The compound was called inactive in test [5].
For the compound `O=c1cnc2cnc(N3CCOCC3)nc2n1Cc1cccs1`, the Potency in test [8] is > 11.4 µM (inactive); in test [2], 2.51 µM (active). Further, the activity change, negative = inhibition in test [1] was -3.18% (inactive); in test [3], -0.57% (inactive). The Potency result in test [4] and in test [7] was “inactive” throughout. Also, the call in test [5] was inactive.
Regarding `COc1ccccc1CNc1nc(-c2cccc(NS(C)(=O)=O)c2)nc2ccccc12`, the Potency in test [8] is > 11.4 µM (inactive). In addition, the results for the activity change, negative = inhibition in test [1] and in test [3] were -13.2% (inactive) and -21% (inactive), respectively. Also, the Potency entry in test [7] is “inactive”.
As for `CNc1ncncc1-c1ccccc1CN(C)C`, the Potency in test [8] is > 11.4 µM (inactive). Also, the activity change, negative = inhibition in test [1] is 7.24% (inactive); in test [3], -28.4% (inactive). The Potency result in [4], in test [6] and in test [7] was “inactive” in each case.
